Screening data: PubChem, several laboratories
A selection: hits, their analogues and other compounds. The true share with any hit is near 1.2%.
PKA-R2B act – activates the human PKA-R2B holoenzyme complex; AID 504700; P22694+P31323; 340,000 compounds, 0.079% hits; PKA-R2B holoenzyme dissociation, Cy5-IP20 fluorescence polarization; R2B truncated from residue 108, S112A mutant; 0% DMSO only, 100% 113 µM cGMP; activation, % at 11.4 µM;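 active = activation above a cutoff set at the mean over all compounds plus 3 SD, cut at about 18% in these data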;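 also: higher means more holoenzyme dissociation and a rise in polarization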
Target sequence (P31323 whole entry, looked up, other chains not shown, the tested form may be a part): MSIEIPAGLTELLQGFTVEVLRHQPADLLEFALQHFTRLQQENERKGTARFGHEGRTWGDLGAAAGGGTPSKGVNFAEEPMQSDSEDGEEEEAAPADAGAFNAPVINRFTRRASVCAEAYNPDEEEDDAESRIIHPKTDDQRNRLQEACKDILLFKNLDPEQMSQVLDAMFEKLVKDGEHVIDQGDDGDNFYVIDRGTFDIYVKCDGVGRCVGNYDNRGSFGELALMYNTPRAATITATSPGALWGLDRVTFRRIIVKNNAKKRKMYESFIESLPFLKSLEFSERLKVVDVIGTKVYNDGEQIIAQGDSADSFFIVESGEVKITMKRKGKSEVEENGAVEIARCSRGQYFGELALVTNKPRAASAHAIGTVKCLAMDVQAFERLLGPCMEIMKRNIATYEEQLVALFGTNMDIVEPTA
NR1D1 modulator – modulates human Rev-erb alpha binding to DNA; Rev-erbα–FITC-DNA binding, fluorescence polarization, 90 min; P20393; activity, % at 10 µM; AID 1259318; 370,000 compounds, 0.79% hits;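 active = activity above about 14%, limit read from the data; passing the limit was not always enough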
PG9 binder – binds the HIV-1 gp120 antibody PG9; TR-FRET gp120-PG9 antibody binding; inhibition, % at 6.7 µM; 360,000 compounds, 0.43% hits; in the data active = inhibition above about 8.5%
PKA-R1A activ – PKA-R1A complex activation; P00514+P68181; PKA-R1A dissociation, Cy5-IP20 fluorescence polarization; scaled: DMSO 0%, 113 µM cGMP 100%; activation, % at 11.4 µM; 340,000 compounds, 0.083% hits; AID 504707;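 active = percent activation above the mean of all tested compounds plus 3 SD, cut at about 19% in these data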;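 also: higher means more PKAc released from R1A so a rise in polarization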
PG9 binder conf – confirmation of small molecules binding HIV-1 gp120 antibody PG9. TR-FRET PG9 antibody binding, biochemical. 1,500 compounds, 90% hits. shares compounds with PG9 binder. inhibition, % at 6.7 µM; in the data active = inhibition above about 9%
PGV04 counter – counter-screen for PG9 binders: binding control antibody PGV04 | shares compounds with PG9 binder | TR-FRET PGV04 antibody-gp120 binding, biochemical | inhibition, % at 6.7 µM | 1,500 compounds, 95% hits | AID 651604; in the data active = inhibition above about 9.5%
Each line names hits and unclear results; the compound was inactive in the other large screens (follow-up assays come after a bar, where shown).

CCOc1ccc(S(=O)(=O)Nc2nc3ccccc3nc2-n2ccc(=NC(=O)c3cccs3)cc2)cc1	PG9 binder 20.2 | PG9 binder conf 31.3 | PGV04 counter 72.6
Cc1cn(-c2ccc(Br)cc2)[nH]c1=O	PG9 binder 10.0 | PG9 binder conf 19 | PGV04 counter 21
O=C(NCc1ccccc1)c1c(O)c2ccccc2[nH]c1=O	none
O=C(NC1CCCCN(Cc2cccc(Cl)c2)C1=O)C1CCCCC1 (stereo not given)	none (no result: PKA-R2B act, PG9 binder, PKA-R1A activ)
CC1(C)Cc2nc3sc4c(SCC(=O)NCc5ccccc5)ncnc4c3cc2CO1	PG9 binder 48 | PG9 binder conf 86 | PGV04 counter 88
CCc1ccc(C(=O)C(C)CN2CCCCC2)cc1 (stereo not given)	none (no result: PKA-R2B act, PG9 binder, PKA-R1A activ)
C=CCNC(=O)c1cc(-c2ccc(Br)cc2)on1	PG9 binder 9.4 | PG9 binder conf 25.3 | PGV04 counter 28.1
Cc1ccc2cc(CN(c3ccccc3C)S(=O)(=O)c3ccccc3)c(=O)[nH]c2c1	PG9 binder 14 | PG9 binder conf 26 | PGV04 counter 45
CCSc1nnc(NC(=O)c2csc(C)c2)s1	PG9 binder 12 | PG9 binder conf 19 | PGV04 counter 31
COc1cccc(NC(=O)CSc2nc3c(oc4ccccc43)c(=O)[nH]2)c1	none
CCC(C(=O)NC1CCCCC1)n1c2ccccc2c2nc(=O)cc(C)n21 (stereo not given)	PG9 binder 16 | PG9 binder conf inactive | PGV04 counter 9.5
O=C(O)c1cc2ccccc2c2cc(Br)ccc12	PG9 binder 23 | PG9 binder conf 28 | PGV04 counter 36
CC(=O)N1CCc2cc(Br)c(S(=O)(=O)CCC(=O)N3CCN(c4ccccn4)CC3)cc21	none (no result: PKA-R2B act, PG9 binder, PKA-R1A activ)
Cc1cc(SCC(=O)N2CCCC2=O)nc2ccccc12	none
COCCCNC(=O)c1ccc(Cn2c(=O)c3ccccc3n(Cc3ccc([N+](=O)[O-])cc3)c2=O)cc1	none (no result: PKA-R2B act, PG9 binder, PKA-R1A activ)
O=c1oc(-c2cccs2)nc2c1cnn2-c1ccccc1	PG9 binder 9.5 | PG9 binder conf 13 | PGV04 counter 18
CCn1c(SCC(=O)Nc2cc(C)on2)nc2sc3c(c2c1=O)CCCC3	PG9 binder 9.2 | PG9 binder conf inactive | PGV04 counter 23.8
Cc1cc(NC(=O)CSc2nc(-c3cccnc3)ccc2C#N)no1	none
CCOc1ccc2cc(C(=O)c3ccccc3)c(=O)oc2c1	none
COc1ccc(NC(=O)CCn2c(=S)[nH]c3ccccc3c2=O)cc1	PG9 binder 22 | PG9 binder conf 22 | PGV04 counter 27
O=C(NC1CCSc2ccccc21)c1ccc(C(F)(F)F)cc1 (stereo not given)	PG9 binder 11 | PG9 binder conf 11 | PGV04 counter 18
O=C(Nc1nc2c(F)cc(F)cc2s1)C1CCN(C(=O)c2ccc(F)cc2)CC1	PG9 binder 9.1 | PG9 binder conf 9.7 | PGV04 counter 17
CC(=O)c1ccc(N2CCN(S(=O)(=O)c3ccc4c(c3)NC(=O)CC(=O)N4)CC2)cc1	PG9 binder 13 | PG9 binder conf 17 | PGV04 counter 30
Cc1cc(N2C(=O)C(O)=C(C(=O)c3ccco3)C2c2ccc(Cl)cc2)no1 (stereo not given)	PG9 binder 16.3 | PG9 binder conf 29.7 | PGV04 counter 40.5
Nn1c(SCC(=O)N2CCOCC2)nnc1-c1n[nH]c2c1CCC2	none (no result: PKA-R2B act, PG9 binder, PKA-R1A activ)
Cc1cc2ccccc2nc1SCC(=O)NC1CCCCC1	none
Cc1cc(NC(=O)c2ccc(NS(=O)(=O)c3ccc(C)c(C)c3)cc2)no1	none (no result: PKA-R2B act, PG9 binder, PKA-R1A activ)
O=C(O)c1cc2ccccc2c2c1C(=O)c1ccccc1-2	none
COC(=O)[C@]12C[C@H](CC(=O)N3CCCCC3)C(=O)N(Cc3cccc4ccccc34)C1=C[C@H](COCc1ccccc1)O[C@@H]2C	none (no result: PKA-R2B act, PG9 binder, PKA-R1A activ)
Cn1c(SCC(=O)Nc2ccccc2Cl)nnc1C1CC1	none
COc1cccc(OC)c1C(=O)Nc1ccc(C(=O)NCc2ccccc2)cc1	PG9 binder 9.6 | PG9 binder conf 12.2 | PGV04 counter 16.8
Clc1ccccc1NN(Cc1ccccn1)c1ccccc1Cl	none
COc1ccc(C(=O)NC(=S)NC2CCSC2=O)cc1 (stereo not given)	none
CCOc1ccc(Br)cc1C(=O)Nc1ccc(C(=O)NCC(C)C)cc1	PG9 binder 23.8 | PG9 binder conf 23.7 | PGV04 counter 31.1
O=C1N/C(=N/c2ccccn2)SC1Cc1ccccc1 (stereo not given)	none
O=C1C(=O)N(Cc2cccnc2)C(c2cccc(O)c2)/C1=C(\O)c1ccc2c(c1)OCCO2 (stereo not given)	PG9 binder 9.0 | PG9 binder conf 10 | PGV04 counter 20
O=C1COc2ccc(C(=O)COC(=O)CCSc3ccc(Cl)cc3)cc2N1	PG9 binder 13 | PG9 binder conf 30 | PGV04 counter 44
O=C(O)c1cc(-c2ccco2)nc2ccc(Br)cc12	PG9 binder 25 | PG9 binder conf 45 | PGV04 counter 58
C=C(C)CSc1nc2sc(C)c(C)c2c(=O)n1C	none (no result: PKA-R2B act, PG9 binder, PKA-R1A activ)
Cc1ccccc1NC1=NS(=O)(=O)c2ccccc21	none
CCCCn1c(NC(=O)c2ccc(Br)o2)c(S(=O)(=O)c2ccccc2)c2nc3ccccc3nc21	PG9 binder 14 | PG9 binder conf 18 | PGV04 counter 24
CCOC(=O)C1=C(C)NC(SCC(N)=O)=C(C#N)C1c1ccccc1 (stereo not given)	PG9 binder 14 | PG9 binder conf inactive | PGV04 counter 10
CN(C)c1ccc(NC(=O)CSc2nc3ccccc3c(=O)n2CC2CCCO2)cc1 (stereo not given)	none
Cc1cccc(C(=O)OCC(=O)c2ccc3c(c2)NC(=O)CO3)c1	PG9 binder 15 | PG9 binder conf 16 | PGV04 counter 27
CCSc1nnc(NC(=O)COc2ccc3ccccc3c2)s1	PG9 binder 14 | PG9 binder conf 20 | PGV04 counter 35
Cc1ccc(C(=O)CSc2nc(C)cc(SCc3nnc(-c4ccccc4)o3)n2)cc1	PG9 binder 9.4 | PG9 binder conf 15 | PGV04 counter 22
O=C(Nc1ccc2oc(-c3ccccc3)nc2c1)c1ccccc1F	none
COc1ccc2c(c1)CCC1(C)CC(=O)C(Br)=C21 (stereo not given)	PG9 binder 14 | PG9 binder conf 24 | PGV04 counter 47
CCCCCCCCN1C(=O)[C@@H](CC(=O)NCC23CC4CC(CC(C4)C2)C3)C[C@@]2(C(=O)OC)C1=C[C@H](COCc1ccccc1)O[C@@H]2C	none (no result: PKA-R2B act, PG9 binder, PKA-R1A activ)
